Test results published in the supplement of paper PMC6555819.

Test system: PPARg:RXRa DBDmut IVT, anti-RXR (DBD mutation: RXRa K156A/R161A, NR concentration 270 nM, RXRa partner concentration 90 nM)
Experiment: PBM binding z-score (relative to random genomic background probes); higher = stronger binding; sequences stand for … in GC…GCGATTGACAGCGTAGAATGAAGG
In short: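 Antibodies against each partner of ligand-free nuclear receptor dimers (one per run) detected binding on custom Agilent 4×180K protein-binding microarrays after 1 h incubation. The double-stranded probes had 34-nt variable regions carrying direct-repeat seeds, single-nucleotide variants, half-site ablations and random human genomic background sequences. Binding z-scores, from regression-normalized fluorescence, use the random background probes as reference.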

| Sequence | PBM binding z-score |
| --- | --- |
| TCTTGTAGATCAAGCAGGCTAAGAAAGCCTGAGT | 1.46 |
| ACTAGCAGACCAAGGGTCACTCAAGATTAGTCCG | 0.108 |
| GCGACTGGGGCAAAGCCGGTTACCATAAGGTTGG | 3.46 |
| ATATGTAGGGTATCGGGTCATTCAGTTTGCGCAT | 6.53 |
| CGTCCAAGGTTATAGGAGGTCAGTGAAGACAGAT | 1.11 |
| ACTATTAGTTGAGACGAAGGCAACCGATAGGTTG | -0.511 |
| CCGACTGGGGCAGAAGGTTACCATAAGCCAGCCC | 1.61 |
| TCATATAGCTAAACAGGTGAAAGTCCGTAAGTTA | 1.46 |
| CGAACTAGGTCGGAACAGGACAGTGAAGGATGAT | 4.12 |
| TAGCCTAGGTCATTGGGCCAGTATCGTACGCATC | 2.91 |
| TCTCGGAGGACACGAAGGGCAGAGCTTTCCAGAG | 1.13 |
| TCTGCTAGGTCAGTTGGTCAGTTAACGAGCTGCC | 2.93 |
| ACTAGCAGGCCAAGGGTCACTTAAGATTAGTCCG | 1.3 |
| CCTCGGGGGACAGAAGGTCAGAGCTGTCCGCTTT | 0.436 |
| GCTCGGATGACAAGGTCAGAGCTTTGTCCGTAGA | 0.0806 |
| CCTACTGGGCCACCAGGTCATTGATATCAACGTT | 4.8 |
| TGAATGAGGTTAAAGAACAGGGAACGTGGCGTCG | 1.89 |
| GCGACTGGGGCATCAGCAGGTTACGATAACTTAA | 3.75 |
| TAGCCTAGGTCATTCAGGAGCCAGTATAGAAAGC | 1.4 |
| ACTGACAGGTGAGTGAAGGTAACTCAGCTGGACG | 0.237 |

| Sequence | PBM binding z-score |
| --- | --- |
| AATACAGGGTCATCGTAGGCCAGAGGACGCACAG | 2.45 |
| CGAACTGGGTCATTGACAGGACAGTGAATAGTAA | 7.7 |
| GCTTACGAGTCAAAGGTTATAGCATGAATAGAAT | -0.0786 |
| CCTAGTTGGTCCGGAGGTCACACACCGGATATGA | 0.0727 |
| TAGCCTAGGTCATGCAGGCCAGTATAGTGTCGGC | 1.84 |
| TAGCATAGGTCATGGGCCAGTATACCACGCGAAC | 0.625 |
| TCATACAGGTAAAAGGTGAAAGTCGGTGTGGTAA | 3.28 |
| TCAAGCAGGCCAGAGGGTCACTCAAGAGGTACGG | 1.38 |
| CTACCAAGGTGAACAAGGTCGTCGATTACTATTC | 2.69 |
| TCTGCTAGGTCAACGAGGGTCAGCTAATCTGCTA | 4.34 |
| TCTTGTGGATCAGCAGGTTAAGAAAGCTGGCCAA | 1.59 |
| CCTACTGGACCATTCAGAGGTCATTGATCATATG | 2.24 |
| ATCGAAAGATCGACGAGGTGAGTATACACCGTTT | -0.646 |
| CCAGACAGGTGAGAAGGTAAGTCAGCCTCGATTA | 0.908 |
| GTGACTGGGGCAAAGCAGGTTACCATAAGGTTGG | 4.87 |
| GCTAGCAGGCCATTTGGGTCACTGAATGACGGGC | 1.8 |
| TCATATAGGTAAATGCTAGGTAAAAGTCCGATCT | 4.04 |
| ACAGACAGGTGATGAAGGGAACTCAGGCTATCAT | 0.344 |
| GCTAGTTGGTCAGTAAAAGGTCACACCCCGGTCG | 0.618 |
| ACTATTTGTTGACTTAGGGCAACCGATACGACGC | 0.22 |
